Test results published in PubChem BioAssay (NCI).
About 79,000 compounds went through this panel and 15% of them were active in at least one assay; those are over-represented in the sample as a whole. The source made the active and inactive calls. Rule as the data show it: active = growth inhibition above about 70%; inactive = the rest.

Tests used:
[1] = NCI Yeast Anticancer Drug Screen. Data for the rad50 strain (AID 155);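 also: 0% = growth of vehicle-only cultures of the same strain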; conditions: S. cerevisiae rad50 strain growth inhibition, active compounds read high
In short: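 DNA repair mutant yeast, compound exposure, growth read-out; inhibition is taken relative to vehicle.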

[2] = NCI Yeast Anticancer Drug Screen. Data for the mec2-1 strain (AID 157); conditions: S. cerevisiae mec2-1 strain, active compounds read high
In short: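 Each compound was tested on mec2-1 yeast, a strain altered in DNA damage repair or cell cycle control. Growth inhibition is reported relative to vehicle.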

[3] = NCI Yeast Anticancer Drug Screen. Data for the sgs1 mgt1 strain (AID 161);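 also: 0% = growth of cultures given vehicle only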; conditions: S. cerevisiae sgs1 mgt1 strain, active compounds read high
In short: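 Test agents were incubated with a DNA-repair-mutant yeast strain. Growth was then read and compared against vehicle-treated controls.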

[4] = NCI Yeast Anticancer Drug Screen. Data for the cln2 rad14 strain (AID 165);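 also: 0% = growth equal to vehicle treated cultures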; conditions: S. cerevisiae cln2 rad14 strain, active compounds read high
In short: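 Test compounds were added to cln2 rad14 yeast cultures; inhibition of growth was then determined by comparison with vehicle treatment.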

[5] = NCI Yeast Anticancer Drug Screen. Data for the bub3 strain (AID 167); conditions: S. cerevisiae bub3 mutant strain, active compounds read high
In short: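 In this screen, a yeast mutant lacking normal mitotic checkpoint function is challenged with compound. Relative growth versus vehicle gives the inhibition value.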

[6] = NCI Yeast Anticancer Drug Screen. Data for the mlh1 rad18 strain (AID 175); conditions: S. cerevisiae mlh1 rad18 strain growth inhibition, active compounds read high
In short: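 Inhibition values reflect reduced growth of mutant yeast versus vehicle-treated controls following compound exposure; the mutations affect DNA damage repair.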

[7] = at 5.0 µM (retest, dose inferred, filed as 0.5)
[8] = at 50.0 µM (retest, dose inferred, filed as 5.0)

Measured: growth inhibition

CCCC(C)c1ccc(O)cc1 (configuration not stated)
inactive: [1]; [7] 6% | [1]; [8] 13% | [1]; at 50.0 µM 57.4% | [2]; [7] 1% | [2]; [8] 16% | [2]; at 50.0 µM 43.9% | [3]; [7] 0% | [3]; [8] 16% | [3]; at 50.0 µM 51.7% | [4]; [7] 4% | [4]; [8] -3% | [4]; at 50.0 µM -26.3% | [5]; [7] -2% | [5]; [8] 17% | [5]; at 50.0 µM 24.6% | [6]; [7] 2% | [6]; [8] 39%
active: [6]; at 50.0 µM 91.7%

O=C(COc1ccc(Cl)c(Cl)c1)Nc1ccc[n+](Cc2ccc(Cl)c(Cl)c2)c1
active: [1]; [8] 99% | [1]; at 50.0 µM 99.6% | [2]; [8] 100% | [2]; at 50.0 µM 99.5% | [3]; [8] 99% | [3]; at 50.0 µM 99.5% | [4]; [8] 99% | [4]; at 50.0 µM 99.2% | [5]; [8] 99% | [5]; at 50.0 µM 99.3% | [6]; [8] 99% | [6]; at 50.0 µM 98.8%
inactive: [1]; [7] -15% | [2]; [7] 1% | [3]; [7] 13% | [4]; [7] 2% | [5]; [7] 2% | [6]; [7] 39%

CCC(C)n1c(C)nc2c(N)cc(C(F)(F)F)cc21 (configuration not stated)
active: [1]; at 50.0 µM 74% | [2]; at 50.0 µM 95.8% | [3]; at 50.0 µM 93.7% | [4]; at 50.0 µM 98.8% | [5]; at 50.0 µM 98% | [6]; at 50.0 µM 94.5%
inactive: [1]; [7] 0% | [1]; [8] 11% | [2]; [7] 3% | [2]; [8] 30% | [3]; [7] 4% | [3]; [8] 38% | [4]; [7] 1% | [4]; [8] 8% | [5]; [7] -4% | [5]; [8] 9% | [6]; [7] 0% | [6]; [8] 28%

COc1ccc(C(=O)Cn2c(C(C)=O)nc3ccccc32)cc1
active: [3]; [8] 73%
inactive: [1]; [7] 26% | [1]; [8] 66% | [1]; at 50.0 µM -23.6% | [2]; [7] 18% | [2]; [8] 36% | [2]; at 50.0 µM -21.1% | [3]; [7] 36% | [3]; at 50.0 µM -14.5% | [4]; [7] 6% | [4]; [8] 32% | [4]; at 50.0 µM 4% | [5]; [7] 31% | [5]; [8] 36% | [5]; at 50.0 µM -32.6% | [6]; [7] 28% | [6]; [8] 52% | [6]; at 50.0 µM -43.2%

CC12CCC(=O)C=C1CCC1C2CCC2(C)C(c3cnc[nH]3)CCC12 (configuration not stated)
inactive: [1]; [7] 51% | [2]; [7] 36% | [2]; [8] 46% | [2]; at 50.0 µM 30.1% | [3]; [7] 39% | [3]; at 50.0 µM 65.2% | [4]; [7] 52% | [4]; [8] 43% | [4]; at 50.0 µM 34.9% | [5]; [7] 53% | [5]; at 50.0 µM 69.5% | [6]; [7] 41% | [6]; at 50.0 µM 39.1%
active: [1]; [8] 75% | [1]; at 50.0 µM 77% | [3]; [8] 82% | [5]; [8] 70% | [6]; [8] 70%

COc1ccc(C(C)c2cc3c(cc2O)OCO3)cc1 (configuration not stated)
active: [1]; [8] 99% | [1]; at 50.0 µM 98.5% | [2]; at 50.0 µM 98.7% | [3]; at 50.0 µM 98.8% | [4]; at 50.0 µM 97.1% | [5]; [8] 76% | [5]; at 50.0 µM 98.5% | [6]; [8] 97% | [6]; at 50.0 µM 98%
inactive: [1]; [7] 7% | [2]; [7] -8% | [2]; [8] 48% | [3]; [7] -3% | [3]; [8] 56% | [4]; [7] -23% | [4]; [8] 58% | [5]; [7] -22% | [6]; [7] 7%

Cc1cc(S(=O)(=O)Nc2nc(N)nc(N(C)C)n2)c(SC(C(=O)O)c2ccccc2)cc1Cl (configuration not stated)
active: [4]; at 50.0 µM 93.2%
inactive: [1]; [7] -11% | [1]; [8] -4% | [1]; at 50.0 µM -8.65% | [2]; [7] -3% | [2]; [8] -15% | [2]; at 50.0 µM 14.1% | [3]; [7] -11% | [3]; [8] -8% | [3]; at 50.0 µM -0.25% | [4]; [7] -15% | [4]; [8] 4% | [5]; [7] 14% | [5]; [8] -17% | [5]; at 50.0 µM 16.1% | [6]; [7] -9% | [6]; [8] -3% | [6]; at 50.0 µM 5.3%

C#CCNC1=CC(=O)CCC1
inactive: [1]; [7] -14% | [1]; [8] 16% | [1]; at 50.0 µM -12.1% | [2]; [7] 0% | [2]; [8] -1% | [2]; at 50.0 µM 9.55% | [3]; [7] -3% | [3]; [8] -10% | [3]; at 50.0 µM -4.55% | [4]; [7] 17% | [4]; [8] 6% | [4]; at 50.0 µM 58.5% | [5]; [7] 14% | [5]; [8] -13% | [5]; at 50.0 µM 35.5% | [6]; [7] -4% | [6]; [8] 1% | [6]; at 50.0 µM 17.6%

O=[N+]([O-])c1ccc(NS(=O)(=O)c2ccccc2)c(NS(=O)(=O)c2ccccc2)c1
active: [1]; [8] 75% | [1]; at 50.0 µM 81.5% | [2]; [8] 76% | [2]; at 50.0 µM 73.4% | [3]; [8] 81% | [3]; at 50.0 µM 83.2% | [4]; at 50.0 µM 82.1% | [5]; at 50.0 µM 80.1% | [6]; [8] 90% | [6]; at 50.0 µM 71.7%
inactive: [1]; [7] 15% | [2]; [7] 14% | [3]; [7] 20% | [4]; [7] 27% | [4]; [8] 32% | [5]; [7] 6% | [5]; [8] 43% | [6]; [7] 11%
